# Experiments:
# Assay in all cases: pooled miR-30 sensor sort-seq; sequence = guide strand
# Conditions in all cases: shRNA
# MLL = molecular target: MLL
# MKNK2 = molecular target: MKNK2
# MMADHC = molecular target: MMADHC
# MIS12 = molecular target: MIS12
# MOBKL1B = molecular target: MOBKL1B
# MOGAT1 = molecular target: MOGAT1
# MON2 = molecular target: MON2
# MOCS3 = molecular target: MOCS3
# Further: reference of the scale not given here.
sequence,measurement,setting,value
TTACTCTTCTCAATCTTGCAGA,sensor-assay potency score (higher = more potent),MLL,0.352
TTGTTTAAGACTCTTACTCTTC,sensor-assay potency score (higher = more potent),MLL,-0.426
TTAAAGTCCACTCTGATCCTGT,sensor-assay potency score (higher = more potent),MLL,0.574
TATACTTTTAGAATCTTTCTTC,sensor-assay potency score (higher = more potent),MLL,0.988
TTGTCGGGGAACTCGTACTTGC,sensor-assay potency score (higher = more potent),MKNK2,-1.05
TTTGCCATTAGCTACTTCTGGA,sensor-assay potency score (higher = more potent),MMADHC,-0.35
TTCGAGAGCATATATCTGGAGG,sensor-assay potency score (higher = more potent),MMADHC,-0.923
TTTTCGTCGTTCTAGATCCAAA,sensor-assay potency score (higher = more potent),MLL,-1.11
TTAGTACATAATTCAGTCTTGT,sensor-assay potency score (higher = more potent),MIS12,-0.329
TGAGGTGACAATCAAAACCTAT,sensor-assay potency score (higher = more potent),MMADHC,-0.635
TAATTTCTTGTTCAACAGGTGC,sensor-assay potency score (higher = more potent),MMADHC,-0.82
TTCATCATCAAGCTGATCTTGA,sensor-assay potency score (higher = more potent),MOBKL1B,0.57
TAAAAGAATAAAACCAATCTGA,sensor-assay potency score (higher = more potent),MOBKL1B,-0.367
AATATTAGTACCATCTGCCCAG,sensor-assay potency score (higher = more potent),MOBKL1B,0.0511
TAGGACACACTTTTCTTGGAAA,sensor-assay potency score (higher = more potent),MOGAT1,-0.902
AAAAACAACAGTAACAACTTGT,sensor-assay potency score (higher = more potent),MON2,0.77
TTAAAGGGTCTAACTCTTGAGC,sensor-assay potency score (higher = more potent),MOCS3,-0.607
TATAGGTCTGATGTAACTCCTC,sensor-assay potency score (higher = more potent),MOGAT1,-0.267
TTCTAATCCATGATCCTTCAGG,sensor-assay potency score (higher = more potent),MOGAT1,-0.32
TTAGAAAGCATTTTGACTGGGG,sensor-assay potency score (higher = more potent),MOCS3,0.772
TTTTAATATTAGTACCATCTGC,sensor-assay potency score (higher = more potent),MOBKL1B,-0.715
TTTCTGTGAGTCATTTCCCAGT,sensor-assay potency score (higher = more potent),MOCS3,-0.966
TTAATTCTTGAAGAGGTGCCAG,sensor-assay potency score (higher = more potent),MOBKL1B,-0.419
TTCTTCAAGACTATTCTCCATT,sensor-assay potency score (higher = more potent),MON2,-0.51
TTGTACTGAAAAACTCCCCTGG,sensor-assay potency score (higher = more potent),MOGAT1,0.595
TAGCGCAGAATCTCATCTCGGG,sensor-assay potency score (higher = more potent),MOCS3,-0.0421
ATGAATTGGAAAATAGTCCTTA,sensor-assay potency score (higher = more potent),MOGAT1,0.9
TTACCATGTAGGACACACTTTT,sensor-assay potency score (higher = more potent),MOGAT1,-0.495
TATTATGGCAATCCACATCTTT,sensor-assay potency score (higher = more potent),MOCS3,-0.453
TTTTGGTGCAGAACATTTGATT,sensor-assay potency score (higher = more potent),MOBKL1B,-0.935

# — the OligoGym collection
